High-throughput results: PubChem BioAssay, National Center for Advancing Translational Sciences (NCATS)
Only some compounds are listed: those with a hit (about 6.5% of all), similar ones and a draw of the others.
HCMV antiviral: human cytomegalovirus inhibition; HFF cells, HCMV-luciferase reporter, 72 h; active compounds read low; activity change, negative = inhibition, % at 57.5 µM; 410,000 compounds, 4.5% hits; in the data active means activity change below about -60%; inconclusive means no clear call, values can overlap the other calls; inactive means above about -39%
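Human foreskin fibroblasts infected with luciferase-reporter HCMV at MOI 1 PFU/cell, compounds at two doses. Luciferase measured 72 h post infection; normalized to buffer-only basal and Salinomycin (10uM) controls.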
VACV Venus inh: inhibitors of vaccinia virus (Venus reporter) | Vaccinia virus Venus reporter expression, fluorescence | Potency, µM (titrated, usually from 36.5 µM), for the others: at the highest dose activity change, negative = inhibition, most hits filed as inhibitors | 330,000 compounds, 0.46% hits | AID 720580; calls by dose curve; tested in A549 cells; further: potency means the concentration at half of the fitted maximal effect; nearly all actives have a fitted effect of over 30% in size
LASV entry inh: Lassa virus entry inhibition; Lassa virus pseudotype entry inhibition, cell reporter; Potency, µM (series often up to 37.9 µM), without a hit: at the top dose activity change, negative = inhibition, usual class: inhibitors; 300,000 compounds, 1.2% hits; calls by dose curve; tested in HEK293 cells; further: potency means the concentration at half of the fitted maximal effect; nearly all actives have a fitted effect of over 50% in size
FMDV inh: foot and mouth disease virus antiviral activity; FMDV antiviral cell-based qHTS; Potency, µM (series often up to 57.9 µM), inactives show at the highest dose activity change, negative = inhibition, actives largely listed as inhibitors; 410,000 compounds, 1.2% hits; AID 1159524; calls by dose curve; tested in HEK293T cells; further: read-out not given here; potency means the concentration at half of the fitted maximal effect; nearly all actives have a fitted effect of over 45% in size
MARV entry inh: inhibitors of Marburg virus binding or cell entry; 300,000 compounds, 1.8% hits; Potency, µM (top dose mostly 37.8 µM), for the others: at the top dose activity change, negative = inhibition, usual class: inhibitors; Marburg virus pseudotyped entry inhibition, cell reporter; calls by dose curve; tested in HEK293 cells; further: potency means the concentration at half of the fitted maximal effect
VACV mCherry inh: vaccinia inhibition (mCherry reporter); AID 720579; Vaccinia virus mCherry reporter infection, fluorescence; 310,000 compounds, 0.63% hits; Potency, µM (series often up to 36.5 µM), without a hit: top-dose activity change, negative = inhibition, hits mostly inhibitors; calls by dose curve; tested in A549 cells; further: potency means the concentration at half of the fitted maximal effect; nearly all actives have a fitted effect of over 35% in size
* marks the source's active call; other numbers are inactive results; i = inactive; ? = inconclusive; . = not tested or not shown; [ ] = another dose, or the depositor's remark. On the % scale 0 is the no-effect control and ±100 the full control effect.

SMILES | HCMV antiviral | VACV Venus inh | LASV entry inh | FMDV inh | MARV entry inh | VACV mCherry inh
CCOC(=O)c1cnc(-n2nc(C)cc2C)nc1NC1CCCCC1 | -87* | ? | ? | 10µM* | 6.3µM* | ?
COc1cccc2c1C(=O)c1c(O)c3c(c(O)c1C2=O)C[C@@](O)(C(=O)CO)C[C@@H]3O[C@H]1C[C@H](N)[C@@H](O)[C@H](C)O1 | . | i | . | -5% | . | 139%
CC1(C)C(C=C(Cl)Cl)C1C(=O)Nc1ccc([N+](=O)[O-])cc1 (centres undefined) | -96* | 18µM* | ? | ? | ? | ?
COC(=O)[C@@H]1CCCN1Cc1ccc2c(c1)CN(Cc1ccc(OC)c(C)c1)CCO2 | . | 9% | . | 2% | . | -7%
Cc1nc2c(OCc3ccc(OC(F)F)cc3)cccn2c1N(C)C(=O)CCC1CCCC1 | -23 | -15% | . | 25µM* | . | -3%
CC(=O)c1c2c3c(c(Br)ccc3n(C)c1=O)C(=O)c1ccccc1-2 | ? | 5% | -17% | -13% | 0%[46.1 µM] | i
O=C(Nc1nccs1)c1sc2cc(Cl)ccc2c1Cl | 93 | -15% | ? | 36% | ? | -13%
C1=Nc2ccccc2/C1=C/c1c[nH]c2ccccc12 | . | 21% | . | . | . | -17%
C/C(=N\NC(N)=S)C1(C)CCCCC1 | -61* | ? | -37% | -4% | -31% | ?
CC(C)n1c(SCC(=O)Nc2nc3ccccc3s2)nc2c1c(=O)n(C)c(=O)n2C | 67 | -12% | -20% | 22µM* | ? | -23%
COc1cccc(CN(C)CC2CCCN(CCc3ccccc3C)C2)c1 (centres undefined) | -21 | . | . | -23% | . | .
O=C(CN1CCN(S(=O)(=O)N2CCOCC2)CC1)Nc1cc(Cl)ccc1Cl | -2 | 0% | . | 28µM* | ? | 10%
O=C(c1ccccc1C(F)(F)F)N1CC2ON=C(c3c(F)cccc3Cl)C2C1 (centres undefined) | -1 | . | . | . | . | .
CCN(CC)S(=O)(=O)c1ccc2c(c1)C(=NO)c1cc(S(=O)(=O)N(CC)CC)ccc1-2 | 4 | 13µM* | ? | 20µM* | ? | 11µM*
Cc1cc(C(=O)NCc2cc(C)n(C)n2)sc1-c1ccccc1 | -83* | -24% | -29% | -24% | ? | -10%
COc1cc(/C=C/C(=O)c2ccc(F)cc2)cc(OC)c1OC | -112* | -9% | ? | 25µM* | ? | 0%
Cc1cc(C(=O)COC(=O)c2cccnc2Cl)c(C)n1CC1CCCO1 (centres undefined) | 8 | . | . | ? | . | .
Cc1ccc(Cl)cc1-n1ncc2c(Nc3ccc4c(c3)OCCO4)ncnc21 | -88* | -19% | ? | ? | . | -18%
Cc1cnc(NC(=O)c2cc3ccccc3o2)s1 | 71 | -10% | -30%[46.1 µM] | -10% | 13µM* | i
COc1ccc(OC)c(S(=O)(=O)Nc2ccc(-c3ccc4nncn4n3)cc2)c1 | ? | 10µM* | -14% | 74% | ? | 8.9µM*
S=C(Nc1ccccc1)N1CCCCCC1 | -20 | -4% | 9% | 27% | -12%[46.1 µM] | -11%
COc1ccc(NC(=S)N2CCN(S(=O)(=O)c3ccc(OC)cc3)CC2)cc1 | -13 | -19% | -29%[46.1 µM] | 7% | 23%[46.1 µM] | -10%
CC(C)n1cc(/C=C2/NC(=O)NC2=O)c2ccccc21 | 7 | -19% | 10% | -17% | 5%[46.1 µM] | ?
CCOC(=O)[C@]12Cc3cc(Cl)ccc3[C@H]1N(CC(=O)OC)C(=O)c1ccccc12 | . | ? | . | 10µM* | . | ?
C=CCNC(=S)N/N=C/c1ccc(C)c([N+](=O)[O-])c1 | ? | -24% | ? | 0% | ? | -12%
SMILES | HCMV antiviral | VACV Venus inh | LASV entry inh | FMDV inh | MARV entry inh | VACV mCherry inh
Cc1ccc(NC(=O)C(=Cc2ccc(C(=O)O)cc2)C(=O)Nc2ccc(C)cc2C)c(C)c1 | . | . | . | 11µM* | . | .
CC(=O)Nc1cc(N=Cc2ccc(O)cc2O)c(Cl)cc1Cl | . | 46% | -15% | -19% | ? | -9%
Cc1ccccc1Nc1c(-c2cccc(N(C)C)c2)nc2ccc(Br)cn12 | 17 | -9% | 12%[46.1 µM] | 35% | 6%[46.1 µM] | -13%
CSc1nc(C(=O)N2CCc3c(cnc(C)c3CNC(=O)c3ccc4c(c3)OCO4)C2)cs1 | . | -3% | . | 0% | . | -15%
COc1ccc(Nc2cc(Nc3ccc(OC)cc3)ncn2)cc1 | -37 | -9% | -8%[46.1 µM] | 14% | 9%[46.1 µM] | 3%
CCCOc1ccc(/C=N/Nc2cccc([N+](=O)[O-])c2)c(O)c1 | ? | ? | ? | 6% | ? | ?
FC(F)(F)c1ccccc1-c1ccc2ncnc(NCc3cccs3)c2c1 | . | . | . | -24% | . | .
CN1/C(=C\C(=O)COc2ccc3c(c2)OCO3)C(C)(C)c2ccccc21 | ? | -4% | -18% | 25µM* | -1% | -23%
C/C(=N/O)C(=O)NCCCNCCCN(C)C | . | . | . | . | 5%[46.1 µM] | .
CCOc1ccc(CC(=O)Nc2c(C(=O)c3ccc(C)cc3)oc3ccccc23)cc1OCC | -63* | -7% | 14%[46.1 µM] | 0% | ? | -3%
CCOc1ccc(S(=O)(=O)N(CC(=O)Nc2ccc(OC)c(Cl)c2)c2ccccc2)cc1 | -60* | -14% | -9%[46.1 µM] | 0% | 3%[46.1 µM] | -15%
CCc1cccc(CC)c1NC(=S)NCCc1c(C)[nH]c2ccc(C)cc12 | -93* | 16µM* | ? | 4% | ? | 10µM*
Cc1cc(C)cc(N(C(=O)c2snc(C(N)=O)c2N)C(C(=O)NCC2CCCO2)c2cccs2)c1 (centres undefined) | -93* | -12% | ? | -11% | ? | -23%
CCCCN(Cc1ccco1)C(=O)C1CCCN(c2ncnc3c2nc2n3CCCCC2)C1 (centres undefined) | -93* | -28% | ? | -25% | ? | ?
CC(C)C[C@@H](CO)N(Cc1ccccc1)S(=O)(=O)N(Cc1ccccc1)[C@H](CO)CC(C)C | . | ? | . | ? | . | -27%
Cc1cc(C)c(S(=O)(=O)N2CCN(CCN3C(=O)c4cccc5cccc(c45)C3=O)CC2)cc1[N+](=O)[O-] | . | . | -4% | . | 13% | .
Cc1ccc2nc(-c3ccc(SCC(=O)Nc4nc(C)cs4)nc3)[nH]c2c1 | -34 | ? | 14% | 29% | ? | ?
